Measurements from PubChem BioAssay AID624330 (Southern Research Specialized Biocontainment Screening …, 2012).
Among all 340,000 compounds or so, about 2,100 (0.62%) were called active.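 The calls were made as follows: active = first-screen hits whose inhibition reached a set limit at any dose in the follow-up dose series; inconclusive = inhibition above the set first-screen limit but never retested; inactive = the rest.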 A selection follows. Potency and affinity values are given separately.

target: Rac GTPase-activating protein 1 (Homo sapiens) (UniProt Q9H0H5); test: blockers of MgcRacGAP-driven Rac1 GTP hydrolysis – biochemical, ADP Hunter fluorescence, primary and confirmatory, confirmation (AID 624330); details: MgcRacGAP-stimulated Rac1 GTP hydrolysis, at 30 µM, hits give high values, GST-tagged Rac1 F28L mutant substrate;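 also: fluorescence reports GDP produced by GAP-driven GTP hydrolysis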
Sequence (Q9H0H5 whole entry, looked up): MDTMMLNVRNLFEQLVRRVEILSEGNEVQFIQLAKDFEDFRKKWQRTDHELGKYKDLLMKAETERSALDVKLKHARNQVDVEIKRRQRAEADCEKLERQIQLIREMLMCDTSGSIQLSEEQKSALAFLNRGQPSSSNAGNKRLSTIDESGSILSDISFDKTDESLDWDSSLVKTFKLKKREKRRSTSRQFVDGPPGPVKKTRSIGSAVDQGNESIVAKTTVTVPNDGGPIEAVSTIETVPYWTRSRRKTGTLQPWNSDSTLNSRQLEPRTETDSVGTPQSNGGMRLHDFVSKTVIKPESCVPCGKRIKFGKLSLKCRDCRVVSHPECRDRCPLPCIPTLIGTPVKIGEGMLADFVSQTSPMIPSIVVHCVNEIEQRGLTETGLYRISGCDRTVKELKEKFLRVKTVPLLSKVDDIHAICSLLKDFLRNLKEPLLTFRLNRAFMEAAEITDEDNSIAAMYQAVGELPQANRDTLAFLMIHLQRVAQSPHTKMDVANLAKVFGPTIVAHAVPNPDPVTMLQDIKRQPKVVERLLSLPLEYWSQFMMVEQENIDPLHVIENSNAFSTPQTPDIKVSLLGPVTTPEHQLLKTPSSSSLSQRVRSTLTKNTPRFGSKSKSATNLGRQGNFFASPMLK

inhibition, inactive:
CCOc1ccc(CN(C)CC(=O)c2c(N)n(Cc3ccccc3)c(=O)n(CC)c2=O)cc1OC 5.23%
CCn1c(=O)c(C(=O)CN(C)Cc2ccc(F)cc2)c(N)n(Cc2ccccc2)c1=O 5.49%
Cc1cccc(NC(=O)c2nc[nH]c2C(=O)N[C@@H](CC(C)C)C(=O)OCc2ccccc2)c1 5.96%
Cc1cc(C)cc(NC(=S)N2CCC(C(=O)c3ccc(F)cc3)CC2)c1 -15.2%
CC(C)CN(C(=O)c1cc2ccccc2o1)c1c(N)n(CC(C)C)c(=O)[nH]c1=O 7.89%
Cc1nn(-c2ccccc2)c(C)c1NC(=O)COC(=O)CCOc1ccccc1 2.57%
Cc1ccc(N/C=C2\CCCCC2=O)c(C)c1 5.15%
CC(=O)Nc1ccc(N/C=C2/CCCC2=O)cc1 14.8%
CCCCC(CC)C(=O)Nc1ccc(Nc2ccccc2)cc1 (stereo unspecified) 22.3%
CCC(CC)C(=O)Nc1ccc(Nc2ccccc2)cc1 28%
COCC(=O)Nc1ccc(Nc2ccccc2)cc1 15.4%
c1ccc(Nc2ccccc2)cc1 3.58%
O=C(O)CCC(NS(=O)(=O)c1ccc(N2CCCC2=O)cc1)C(=O)O (stereo unspecified) -1.24%
CCOc1ccc(S(=O)(=O)N2CCN(C(=O)c3cc(-c4ccccc4)nn3-c3ccccc3)CC2)cc1 6.52%
CNC(=O)C(=O)Nc1ccc2c(c1)N(S(=O)(=O)c1cccs1)CCC2 4.61%
CN(CCCC1CCCC1)C(=O)c1cc(COc2c(F)cccc2F)on1 7.43%
CCOc1cc(/C=C/c2cccc[n+]2C)ccc1OCC(=O)Nc1ccc(C)cc1 7.44%
C[n+]1ccccc1/C=C/c1ccc(F)c(F)c1 9.42%
Cc1ccc(CS(=O)Cc2ccc(C(=O)N3CCN(c4ccccn4)CC3)o2)cc1 (stereo unspecified) 9.12%
COc1cc2[nH]ccc(=O)c2cc1OC 1.14%
COc1ccc2cc[nH]c2c1 6.12%
Nc1[nH][nH]c(=O)c1N=Nc1ccc2c(c1)OCO2 19.5%
Nc1n[nH]c(N)c1N=Nc1ccc(F)cc1 12.4%
Cc1ccccc1-n1c(SCC(=O)c2c(N)n(C3CC3)c(=O)[nH]c2=O)nnc1N1CCOCC1 4.29%
CC1(C)CC(=O)C(C(C2=C(O)CC(C)(C)CC2=O)c2cccnc2)C(=O)C1 (stereo unspecified) 12%
CC1(C)CC(=O)C(C(C2=C(O)CC(C)(C)CC2=O)c2ccc([N+](=O)[O-])cc2)C(=O)C1 (stereo unspecified) 10.9%
CC1(C)CC(=O)C(Br)=C(O)C1 -4.56%
CC1(C)CC(=O)C(C(C2=C(O)CC(C)(C)CC2=O)c2ccco2)C(=O)C1 (stereo unspecified) 29%
CC1(C)CC(=O)C(C(C2=C(O)CC(C)(C)CC2=O)c2cccc(O)c2)C(=O)C1 (stereo unspecified) 7.97%
CC1(C)CC(=O)C(C(C2=C(O)CC(C)(C)CC2=O)c2ccc(Cl)c([N+](=O)[O-])c2)C(=O)C1 (stereo unspecified) -0.37%
COc1cccc(C(C2=C(O)CC(C)(C)CC2=O)C2C(=O)CC(C)(C)CC2=O)c1 (stereo unspecified) -5.78%
CCCC(C1=C(O)CC(C)(C)CC1=O)C1C(=O)CC(C)(C)CC1=O (stereo unspecified) 8.39%
CC[C@@]1(C(=O)OC)N[C@H](CN(C)C(=O)COC)[C@@H]2C(=O)N(C)C(=O)[C@@H]21 6.93%
CC1CC(C)CN(CCCCOc2ccc([N+](=O)[O-])cc2)C1 (stereo unspecified) 19.1%
CCOC(=O)C1=C(C)NC(=O)NC1/C=C\c1ccccc1 (stereo unspecified) 15.6%
CCOc1ccc(CCNC(=O)C2=C(C)C(=O)OC23CCC(C)CC3)cc1 (stereo unspecified) 8.86%
CN1CCN(c2ccc(NC(=S)NC(=O)c3cccc4c(Cl)cccc34)cc2)CC1 9.96%
CCCCNS(=O)(=O)c1cc2c3c(c1)CCN3C(=O)CC2 10.4%
COc1ccc(S(=O)(=O)NCc2cn3c(C)csc3n2)cc1F 7.58%
CN(Cc1nc2ccccc2c(=O)[nH]1)C(=O)COc1ccccc1Cc1ccccc1 4.16%
O=C1C(=Cc2ccccc2[N+](=O)[O-])Cc2ccccc21 5.54%
CNc1ccc(/C=C2\COc3ccccc3C2=O)cc1[N+](=O)[O-] 9.69%
Cc1cc2oc(=O)c(CC(=O)NCCCO)c(C)c2c2occ(C(C)(C)C)c12 4.92%
CCOc1cc(/C=N/NC(=O)c2cccnc2)ccc1OCC(N)=O 3.29%
O=C(OCc1nnc(-c2ccccc2)o1)c1cn(-c2ccccc2)nc1-c1ccccc1 4.52%
O=C1CC(c2cccs2)c2ccc3ccccc3c2N1 (stereo unspecified) 6.36%
OC1CCN(Cc2cccc3ccccc23)CC1 14.2%
COc1ccc(-c2nnn(CC(=O)NCCc3c[nH]c4ccccc34)n2)cc1OC 7.85%
COc1cc(/C=C2/C(=O)NN(c3ccc(F)cc3)C2=O)cc(Cl)c1O 20.4%
COc1cc(/C=C2/C(=O)NN(c3ccccc3)C2=O)cc(Br)c1O 23.7%
COc1cccc(C2=CC(=O)C[C@H](c3ccc4c(c3)OCO4)C2)c1OC 6.37%
O=c1c2cc([N+](=O)[O-])ccc2sn1-c1ccccc1 17.4%
O=c1c2ccccc2sn1-c1ccc(S(=O)(=O)N2CCCCC2)cc1 10.2%
O=c1c2ccccc2ncn1-c1cccc(Cl)c1 5.62%
Cc1cc(=O)cc(C)n1-c1ccc(Cl)cc1 5%
O=c1c2ccccc2cnn1-c1ccc(Cl)cc1 1.97%
O=c1c2ccccc2sc2ccc(Cl)cc12 5.89%
Cc1nn(-c2ccc(Cl)cc2Cl)c(=O)c2ccccc12 -1.03%
CC1=CC(C)(C)N(C)C(=O)N1c1ccc(Cl)cc1 6.14%
O=c1c2cnn(-c3ccccc3)c2ncn1Cc1ccccc1F 7.32%
CC(=O)c1ccc(-c2nnc(CCC(=O)N3CCCC(C(=O)CC(C)C)C3)o2)s1 (stereo unspecified) 9.2%
CCn1c(SCC(=O)NCCOC)nc2sc3c(c2c1=O)CCCC3 6.34%
CC1CCCCC1NC(=O)CCn1c(=O)sc2ccccc21 (stereo unspecified) 12.2%
CN(CC(=O)Nc1ccc(N2CCOCC2)cc1)CC(=O)Nc1ccccc1C#N 6.72%
O=c1oc2cc(Br)ccc2n1Cc1ccccc1 13.7%
CCc1nnc(NC(=O)c2cccc(S(=O)(=O)N3CCCCC3)c2)s1 10.2%
COC(=O)Cc1c(O)ccn(CCc2ccc(OC)c(OC)c2)c1=O 5.94%
Cc1ccc(S(=O)(=O)N2C[C@@H](C)[C@]3(C2)[C@H](O)[C@H](OC(=O)NC2CCCC2)C[C@H]2C(=O)N(c4ccccc4)C(=O)[C@H]23)cc1 15.8%
CSc1nc2c(C)c(C)c(C)c(C)c2[nH]1 2.42%
CCOC(=O)N1CCN(C(=O)CC(C(=O)N2CCc3ccccc32)n2ccnc2)CC1 (stereo unspecified) 4.9%
O=C(COc1ccc2c3c(c(=O)oc2c1)CCCC3)NCCN1CCOCC1 1.04%
CCOC(=O)C1=C(O)/C(=C/c2cc(OC)c(OC)c(OC)c2)N=C1C 2.56%
COC(=O)C1=C(O)/C(=C\c2sccc2C)N=C1C 10.9%
COC(=O)C1=C(O)/C(=C/c2cccc(OC)c2O)N=C1C 28.1%
CCOC(=O)C1=C(O)/C(=C\c2ccc(OC)c(OC)c2)N=C1C -1.28%
COC(=O)C1=C(O)/C(=C/c2ccc(OCC(=O)Nc3ccc(OC)cc3)cc2)N=C1C 6.48%
CCOC(=O)C1=C(O)/C(=C\c2cccc(OC)c2)N=C1C 7.59%
CN1CCN(NC(=O)c2cc([N+](=O)[O-])cc([N+](=O)[O-])c2)CC1 -0.16%
CCC(C)NC(=O)CN(c1cc(C)cc(C)c1)S(=O)(=O)c1c(C)[nH]c(=O)[nH]c1=O (stereo unspecified) 9.01%
CCCC(=O)Nc1ccc2c(c1)nc(CCNC(=O)c1ccccc1)n2C 1.08%
Cc1nonc1CN(C)C(=O)c1cc(COc2ccc(F)cc2Cl)on1 1.26%
Cn1c(=O)c2c(nc(N3CCNCC3)n2Cc2cccc3ccccc23)n(C)c1=O 6.58%
Cc1cccc(C(=O)NCC(=O)NNC(=O)c2ccccc2O)c1 2.8%
Cc1ccc(NC(=O)c2cc(N3C(=O)CCC3=O)ccc2N2CCCCC2)cc1 5.7%
CCN(CC)c1ccc(N=Cc2ccc([N+](=O)[O-])o2)cc1 25.9%
COc1ccc(N=Cc2c(O)[nH]c3ccccc23)cc1 9.26%
Oc1[nH]c2ccccc2c1C=Nc1ccccc1 11.5%
CCN(CC)c1ccc(N=Cc2ccc(N(CC)CC)cc2O)cc1 6.98%
CC1(C)CC(=O)C=C(NCCN2CCN(C(=S)NC3CCCCC3)CC2)C1 -3.74%
CN(Cc1ccccc1)S(=O)(=O)c1ccc(Cl)nc1 11.5%
CCOC(=O)c1ccccc1NC(=O)COC(=O)CCNS(=O)(=O)c1cccs1 3.03%
COc1ccc(NC(=O)NNC(=O)C(C)Oc2ccc3ccccc3c2)cc1 (stereo unspecified) 3.58%
Cc1ccc(Nc2ccccc2)cc1 6.69%
O=C(Nc1ccc(Nc2ccccc2)cc1)C(Cl)(Cl)Cl 12.3%
S=C(NCCc1ccccc1)Nc1ccc(Nc2ccccc2)cc1 26.5%
O=C(Nc1ccc(Nc2ccccc2)cc1)c1c(F)c(F)c(F)c(F)c1F -3.02%
